# A number with no mark means an inactive call. Records with an inconclusive call do not appear. Where a call stands in place of a potency, no number is given. The source made the active and inactive calls. Unless noted, the call rests on the fitted dose curve; in most records, active means well fitted curve in the direction sought with a large enough effect in the repeat runs; inconclusive means weak or mixed curves; inactive means no such curve, though single readings can be large; an effect the other way counts as inactive or inconclusive.
# Assays:
# [1] = qHTS assay for small molecules that induce genotoxicity in human embryonic kidney cells expressing luciferase-tagged ATAD5 (AID 651632); further: nearly all actives have a fitted effect of over 15% in size
# Outline: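 Reporter cells (HEK293T) express luciferase-tagged ATAD5, a protein that accumulates after DNA damage. Treat 16 hr at 37C/5% CO2, add Amplite, wait 30 min at RT, and read luminescence.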
# [2] = qHTS assay for small molecule agonists of the p53 signaling pathway - cell viability (AID 651633; calls by dose curve; further: nearly all actives have a fitted effect of over 30% in size; further: potency means the concentration at half of the fitted maximal effect)
# Outline: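 p53RE-bla cells, seeded at 4,000 per well and rested 5 h at 37 C/5% CO2, received compounds in DMSO for 16 h at 37 C. CellTiter-Glo was then added, and luminescence was read after 30 min at room temperature to gauge cytotoxicity.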
# [3] = qHTS assay for small molecules that induce genotoxicity in human embryonic kidney cells expressing luciferase-tagged ATAD5 - cell viability (AID 651634; calls by dose curve; further: nearly all actives have a fitted effect of over 25% in size; further: potency means the concentration at half of the fitted maximal effect)
# Outline: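 Seeding of 2,000 HEK293T ATAD5-luciferase cells per well preceded pin-tool compound transfer. Plates sat 15.5 hr at 37C under 5% CO2, then fluorescence was read after 30 min with CellTiter-Fluor.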
# [4] = qHTS assay for small molecule disruptors of the mitochondrial membrane potential - cell viability (AID 720634; calls by dose curve; further: nearly all actives have a fitted effect of over 20% in size; further: potency means the concentration at half of the fitted maximal effect)
# Outline: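 Measuring cytotoxicity alongside mitochondrial potential, the screen quantified ATP by luminescence in HepG2 cells after 1 hr compound incubation and a 30 min room-temperature CellTiter-Glo step.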
# [5] = qHTS assay to test for compound auto fluorescence at 590 nm (red) in HepG2 cells (AID 720674)
# Outline: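 Compound auto-fluorescence is scored relative to Rose Bengal sodium, measured at 540/590 nm in live HepG2 cultures after 1 hr compound contact (37 C, 5% CO2).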
# [6] = qHTS assay to test for compound auto fluorescence at 535 nm (green) in HepG2 cells (AID 720675)
# [7] = qHTS assay to test for compound auto fluorescence at 460 nm (blue) in HEK293 cells (AID 720678)
# Outline: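 After cell attachment (4-5 hr, 37C), compounds were pinned onto HEK293 monolayers in 10% dialyzed FBS medium. The blue channel (405/460 nm) was read following overnight culture. Equivalency was calculated against triamterene.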
# [8] = qHTS assay to test for compound auto fluorescence at 590 nm (red) in HEK293 cells (AID 720679)
# Outline: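 Plates of HEK293 cells (10% dialyzed FBS) are treated with 23 nL compound or DMSO vehicle after a 4-5 hr attachment period, incubated overnight at 37C, and read for red fluorescence at 540/590nm.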
# [9] = qHTS assay to test for compound auto fluorescence at 535 nm (green) in HEK293 cells (AID 720680)
# [10] = qHTS assay to test for compound auto fluorescence at 460 nm (blue) in HEK293 cell free culture (AID 720681)
# Outline: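 Test compounds were pinned into cell-free culture medium (DMEM with 10% FBS) and fluorescence was read directly at Ex/Em 405/460 nm. Signals were expressed as fluorescence equivalents of triamterene, with DMSO vehicle as control.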
# [11] = qHTS assay to test for compound auto fluorescence at 535 nm (green) in HEK293 cell free culture (AID 720682)
# Outline: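 Green-channel intensity (Ex/Em 485/535 nm) was recorded from compound-treated wells containing only DMEM with 10% FBS. Fluorescein provided the equivalency standard.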
# [12] = qHTS assay to test for compound auto fluorescence at 590 nm (red) in HEK293 cell free culture (AID 720683)
# Outline: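 Tox21 10K library compounds were pinned into cell-free DMEM with 10% FBS and fluorescence was read at excitation 540 nm. Activity is expressed as Rose Bengal sodium equivalency.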
# [13] = qHTS assay to test for compound auto fluorescence at 535 nm (green) in HepG2 cell free culture (AID 720686)
# [14] = qHTS assay to test for compound auto fluorescence at 460 nm (blue) in HepG2 cells (AID 720687)
# Outline: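 Cells (2,000/well in MEM with 10% FBS) attached overnight at 37 C, then were exposed to compound or DMSO for 1 hr at 37 C, 5% CO2. Fluorescence read at Ex/Em 405/460 nm, expressed as triamterene-equivalent signal.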
# [15] = target: Glucocorticoid receptor (Homo sapiens) (UniProt P04150); experiment: qHTS assay to identify small molecule agonists of the glucocorticoid receptor (GR) signaling pathway (AID 720691; active means well fitted activation curve with a large enough effect in the signal ratio in the repeat runs, not every such curve was filed as active; the % refers to the signal ratio)
# Chain of Glucocorticoid receptor (Homo sapiens) (P04150 whole entry, looked up): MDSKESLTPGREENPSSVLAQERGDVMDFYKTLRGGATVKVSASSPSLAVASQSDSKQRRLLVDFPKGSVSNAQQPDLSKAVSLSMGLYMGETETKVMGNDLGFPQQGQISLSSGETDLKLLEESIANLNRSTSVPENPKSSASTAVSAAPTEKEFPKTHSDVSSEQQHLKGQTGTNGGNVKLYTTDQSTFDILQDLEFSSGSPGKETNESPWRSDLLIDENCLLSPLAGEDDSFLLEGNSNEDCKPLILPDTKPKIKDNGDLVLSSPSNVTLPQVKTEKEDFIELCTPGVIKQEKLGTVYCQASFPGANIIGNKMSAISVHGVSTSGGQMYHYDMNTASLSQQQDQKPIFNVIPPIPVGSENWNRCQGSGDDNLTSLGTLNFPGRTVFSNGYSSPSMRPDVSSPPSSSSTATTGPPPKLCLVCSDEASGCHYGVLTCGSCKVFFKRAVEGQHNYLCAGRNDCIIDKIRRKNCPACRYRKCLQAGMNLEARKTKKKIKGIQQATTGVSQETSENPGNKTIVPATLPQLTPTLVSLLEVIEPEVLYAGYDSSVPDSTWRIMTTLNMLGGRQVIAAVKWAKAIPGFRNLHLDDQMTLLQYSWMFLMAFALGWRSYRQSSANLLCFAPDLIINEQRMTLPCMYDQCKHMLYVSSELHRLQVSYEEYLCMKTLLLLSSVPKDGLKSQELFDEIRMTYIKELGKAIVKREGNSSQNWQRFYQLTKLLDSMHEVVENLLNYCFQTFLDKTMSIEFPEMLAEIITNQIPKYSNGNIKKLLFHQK
# Outline: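 Reporter read-out: fluorescence intensity following 2 h room-temperature LiveBLAzer B/G FRET substrate loading. Prior step: GR-bla HeLa cells held 4 h, then treated 18 h at 37 C.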
# [16] = qHTS assay for small molecule disruptors of the mitochondrial membrane potential (AID 720635); further: potency means the concentration at half of the fitted maximal effect
# Outline: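 HepG2 cells (2,000/well) attached overnight at 37C, then took compound for 1 hr at 37C, 5% CO2. Mito-MPS dye was added for 30 min; fluorescence was read at 490/535 nm (monomers) and 540/590 nm (aggregates).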
# [17] = qHTS assay to test for compound auto fluorescence at 590 nm (red) in HepG2 cell free culture (AID 720684)
# Outline: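 Red fluorescence (540 nm excitation, 590 nm emission) was measured after compound transfer into cell-free MEM supplemented with 10% FBS. Values are equivalencies against Rose Bengal sodium.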
# [18] = qHTS assay to test for compound auto fluorescence at 460 nm (blue) in HepG2 cell free culture (AID 720685)
# Outline: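 Compound (23 nL) or DMSO pinned into cell-free MEM with 10% FBS; blue fluorescence read at 405/460 nm excitation/emission, expressed as auto-fluorescence equivalency to triamterene.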
# [19] = target: Glucocorticoid receptor (Homo sapiens) (UniProt P04150); experiment: qHTS assay to identify small molecule antagonists of the glucocorticoid receptor (GR) signaling pathway (AID 720692; active means well fitted inhibition curve with a large enough effect in the signal ratio in the repeat runs, not every such curve was filed as active; the % refers to the signal ratio; further: potency means the concentration at half of the fitted maximal effect)
# Outline: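 Dexamethasone (5 nM final) stimulated a stably integrated GRE-beta-lactamase reporter in HeLa cells during 18 h co-incubation with compounds; signal was quantified as fluorescence intensity of B/G FRET substrate after 2 h.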
# [20] = qHTS assay for small molecule agonists of the p53 signaling pathway (AID 651631; calls by dose curve; further: nearly all actives have a fitted effect of over 15% in size)
# Outline: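 We treat p53RE-bla HCT-116 cells with compounds for 16 h at 37 °C, add LiveBLAzer B/G FRET substrate for 2 h at room temperature, and measure fluorescence intensity.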
compound,measurement,setting,value
Oc1cc2c(cc1O)[C@H]1c3ccc(O)c(O)c3OC[C@@]1(O)C2,Potency,[1],inactive
same,Potency,[2],inactive
same,Potency,[3],69.4 µM (active)
same,Potency,[4],inactive
same,outcome,[5],inactive
same,outcome,[6],inactive
same,Potency,[7],inactive
same,outcome,[8],inactive
same,outcome,[9],inactive
same,Potency,[10],inactive
same,outcome,[11],inactive
same,outcome,[12],inactive
same,outcome,[13],inactive
same,Potency,[14],inactive
same,Potency,[15],inactive
COC(=O)CS,Potency,[1],inactive
same,Potency,[2],inactive
same,Potency,[3],inactive
same,Potency,[4],inactive
same,Potency,[16],inactive
same,outcome,[5],inactive
same,outcome,[6],inactive
same,Potency,[7],inactive
same,outcome,[8],inactive
same,outcome,[9],inactive
same,Potency,[10],inactive
same,outcome,[11],inactive
same,outcome,[12],inactive
same,outcome,[17],inactive
same,Potency,[18],inactive
same,outcome,[13],inactive
same,Potency,[14],inactive
O=c1cc(-c2ccccc2)oc2cc(O)cc(O)c12,Potency,[1],inactive
same,Potency,[2],inactive
same,Potency,[3],inactive
same,Potency,[4],30.6 µM (active)
same,Potency,[16],3.86 µM (active)
same,outcome,[5],inactive
same,outcome,[6],inactive
same,Potency,[7],inactive
same,outcome,[8],inactive
same,outcome,[9],inactive
same,Potency,[10],inactive
same,outcome,[11],inactive
same,outcome,[12],inactive
same,outcome,[17],inactive
same,Potency,[18],inactive
same,outcome,[13],inactive
same,Potency,[15],inactive
CCCCCCCCCCCCCCN(CCO)CCO,Potency,[1],inactive
same,Potency,[2],48.6 µM (active)
same,Potency,[3],inactive
same,Potency,[4],inactive
same,outcome,[5],inactive
same,outcome,[6],inactive
same,Potency,[7],inactive
same,outcome,[8],inactive
same,outcome,[9],inactive
same,Potency,[10],inactive
same,outcome,[11],inactive
same,outcome,[12],inactive
same,outcome,[17],inactive
same,Potency,[18],inactive
same,outcome,[13],inactive
same,Potency,[19],19.5 µM (active)
CC1=Nc2ccc3ccccc3c2C1(C)C,Potency,[1],inactive
same,Potency,[2],inactive
same,Potency,[3],inactive
same,Potency,[4],inactive
same,Potency,[16],19.3 µM (active)
same,outcome,[5],inactive
same,outcome,[6],inactive
same,Potency,[7],inactive
same,outcome,[8],inactive
same,outcome,[9],inactive
same,Potency,[10],inactive
same,outcome,[11],inactive
same,outcome,[12],inactive
same,outcome,[17],inactive
same,Potency,[18],inactive
same,outcome,[13],inactive
same,Potency,[14],inactive
CCOc1ccccc1O[C@H](c1ccccc1)[C@H]1CNCCO1,Potency,[1],inactive
same,Potency,[2],inactive
same,Potency,[3],inactive
same,Potency,[4],inactive
same,outcome,[5],inactive
same,outcome,[6],inactive
same,Potency,[7],inactive
same,outcome,[8],inactive
same,outcome,[9],inactive
same,Potency,[10],inactive
same,outcome,[11],inactive
same,outcome,[12],inactive
same,outcome,[17],inactive
same,outcome,[13],inactive
same,Potency,[14],inactive
same,Potency,[15],inactive
same,Potency,[19],inactive
CCc1ccccc1,Potency,[1],inactive
same,Potency,[2],inactive
same,Potency,[3],inactive
same,Potency,[4],inactive
same,outcome,[5],inactive
same,outcome,[6],inactive
same,outcome,[8],inactive
same,outcome,[9],inactive
same,Potency,[10],inactive
same,outcome,[11],inactive
same,outcome,[12],inactive
same,outcome,[17],inactive
same,Potency,[18],inactive
same,outcome,[13],inactive
same,Potency,[19],inactive
CCN(CC)CCNC(=O)COc1ccc(OC)cc1,Potency,[1],inactive
same,Potency,[2],inactive
same,Potency,[3],inactive
same,Potency,[4],inactive
same,outcome,[5],inactive
same,outcome,[6],inactive
same,Potency,[7],inactive
same,outcome,[8],inactive
same,outcome,[9],inactive
same,Potency,[10],inactive
same,outcome,[11],inactive
same,outcome,[12],inactive
same,outcome,[17],inactive
same,Potency,[18],inactive
same,outcome,[13],inactive
same,Potency,[14],inactive
same,Potency,[15],inactive
C=CC(C)(CCC=C(C)C)OC(=O)CC(C)C (centres undefined),Potency,[1],inactive
same,Potency,[2],inactive
same,Potency,[3],inactive
same,Potency,[4],inactive
same,Potency,[16],inactive
same,outcome,[5],inactive
same,outcome,[6],inactive
same,Potency,[7],inactive
same,outcome,[8],inactive
same,outcome,[9],inactive
same,Potency,[10],inactive
same,outcome,[11],inactive
same,outcome,[12],inactive
same,Potency,[18],inactive
same,outcome,[13],inactive
same,Potency,[14],inactive
same,Potency,[15],inactive
same,Potency,[19],inactive
O=C(OCC(O)CO)c1ccccc1Nc1ccnc2cc(Cl)ccc12 (centres undefined),Potency,[1],inactive
same,Potency,[2],inactive
same,Potency,[3],inactive
same,Potency,[4],inactive
same,"fluorescence, relative to Rose Bengal",[5],0.0018% [at 18.6 µM]
same,"fluorescence, % of fluorescein control",[6],0.0219% [at 18.6 µM]
same,"fluorescence, % of triamterene",[7],0.52% [at 18.6 µM]
same,"fluorescence, % of fluorescent control",[8],-0.0042% [at 18.6 µM]
same,"fluorescence, % of fluorescein",[9],-0.106% [at 18.6 µM]
same,"fluorescence, % of fluorescent control",[10],0.416% [at 18.6 µM]
same,activity change,[11],0.0295% [at 18.6 µM]
same,"fluorescence, % of fluorescent control",[12],0.0763% [at 18.6 µM]
same,"fluorescence, % of Rose Bengal",[17],0.268% [at 18.6 µM]
same,"fluorescence, % of fluorescent control",[18],0.0675% [at 18.6 µM]
same,"fluorescence, % of fluorescein control",[13],-0.0285% [at 18.6 µM]
CC(=O)OCC(=O)NCCCOc1cccc(CN2CCCCC2)c1,Potency,[1],inactive
same,Potency,[2],inactive
same,Potency,[3],inactive
same,Potency,[4],inactive
same,outcome,[5],inactive
same,outcome,[6],inactive
same,Potency,[7],inactive
same,outcome,[8],inactive
same,outcome,[9],inactive
same,Potency,[10],inactive
same,outcome,[11],inactive
same,outcome,[12],inactive
same,outcome,[17],inactive
same,outcome,[13],inactive
same,Potency,[14],inactive
Cc1c(C)c2c(c(C)c1OC(=O)CCC(=O)OCCO)CC[C@@](C)(CCC[C@H](C)CCC[C@H](C)CCCC(C)C)O2,Potency,[1],inactive
same,Potency,[2],21.1 µM (active)
same,Potency,[3],23.7 µM (active)
same,Potency,[4],inactive
same,Potency,[16],inactive
same,outcome,[5],inactive
same,outcome,[6],inactive
same,Potency,[7],inactive
same,outcome,[8],inactive
same,Potency,[10],inactive
same,outcome,[11],inactive
same,outcome,[12],inactive
same,outcome,[17],inactive
same,Potency,[18],inactive
same,outcome,[13],inactive
same,Potency,[14],inactive
same,Potency,[19],19 µM (active)
Cc1ccccc1S,Potency,[1],inactive
same,Potency,[2],inactive
same,Potency,[3],inactive
same,Potency,[4],inactive
same,Potency,[16],inactive
same,outcome,[5],inactive
same,outcome,[6],inactive
same,Potency,[7],inactive
same,outcome,[8],inactive
same,Potency,[10],inactive
same,outcome,[11],inactive
same,outcome,[12],inactive
same,outcome,[17],inactive
same,Potency,[18],inactive
same,outcome,[13],inactive
same,Potency,[14],inactive
Nc1cccc2c1CN(C1CCC(=O)NC1=O)C2=O (centres undefined),Potency,[1],inactive
same,Potency,[2],inactive
same,Potency,[3],inactive
same,Potency,[4],inactive
same,outcome,[5],inactive
same,outcome,[6],inactive
same,Potency,[7],inactive
same,outcome,[8],inactive
same,Potency,[10],inactive
same,outcome,[11],inactive
same,outcome,[12],inactive
same,outcome,[17],inactive
same,Potency,[18],inactive
same,outcome,[13],inactive
same,Potency,[14],inactive
same,Potency,[15],inactive
same,Potency,[19],inactive
CC(C)C=O,Potency,[20],inactive
same,Potency,[16],inactive
same,outcome,[5],inactive
same,outcome,[6],inactive
same,outcome,[8],inactive
same,outcome,[9],inactive
same,Potency,[10],inactive
same,outcome,[11],inactive
same,outcome,[12],inactive
same,outcome,[17],inactive
same,Potency,[18],inactive
same,outcome,[13],inactive
same,Potency,[14],inactive
same,Potency,[15],inactive
same,Potency,[19],inactive

# Reference: PubChem BioAssay (Tox21)
